CaV13 FRET inh: Disruptors of the CACNA1D IQ motif to Ca2+-dependent inactivation inhibitor domain association, primary screening, Förster resonance energy transfer in intact living … | HEK cells, CFP/YFP FRET ICDI-IQ, plate reader, 10 min; percent FRET-ratio fall versus neutral wells | inhibition, % at 12.3 µM | 340,000 tested, 0.098% active;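 active = mean replicate inhibition of at least 30% and at least 1% of replicates passing that level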;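 also: 0% = median of the neutral control wells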
IDE cell activ: boosts human insulin-degrading enzyme activity in HEK cells. P14735. FAbeta-B cleavage, fluorescence polarization; 0% vehicle, 100% cell-free pure enzyme wells. activation, % at 5.96 µM. 340,000 tested, 0.073% active;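 active = activation above the mean of all tested compounds plus 3 SD, set per screening campaign, cut at about 17% in these data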
PolyA inh: yeast polyadenylation inhibition; S. cerevisiae SKY197-pL101 polyadenylation reporter, beta-gal luminescence; efflux-impaired pdr1/pdr3 knockout yeast; score 100 = 6 SD above DMSO; activity score, % at 12 µM; 300,000 tested, 0.02% active; AID 1875;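 active = lowest replicate activity score at least 50, where 100 means six control SD above control mean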;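 also: yeast exposed to compound for 9 h at 30 °C; higher score means more reporter readthrough which indicates perturbed polyadenylation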
ALR inh: human ALR oxidase inhibition via reduced H2O2 | AID 485317 | P55789 | purified ALR, DTT oxidation, H2O2 HRP-luminol luminescence | 290,000 tested, 3.8% active | inhibition, % (no concentration beside the values);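 active = mean replicate inhibition above about 79%, with every replicate also reaching it, limit read from the data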
Target sequence (P55789 whole entry, looked up): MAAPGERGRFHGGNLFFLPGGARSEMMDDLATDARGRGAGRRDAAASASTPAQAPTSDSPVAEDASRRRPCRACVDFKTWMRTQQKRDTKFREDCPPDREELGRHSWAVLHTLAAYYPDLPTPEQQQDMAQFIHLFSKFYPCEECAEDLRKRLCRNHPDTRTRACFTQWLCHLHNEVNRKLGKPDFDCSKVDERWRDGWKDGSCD
M18AAP inhibitor: blocks P. falciparum M18 aspartyl aminopeptidase. recombinant PfM18AAP, H-Glu-NHMec fluorogenic cleavage. inhibition, % at 7.35 µM. 290,000 tested, 1.2% active. AID 1822;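 active = inhibition above the campaign mean inhibition over all tested compounds plus 3 SD, cut at about 28% in these data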;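 also: 0% = plate median of test compound wells and 100% = 2 mM ZnCl2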
IDE cell inh: inhibitors of human insulin-degrading enzyme in cells | P14735 | HEK cells, FAbetaB cleavage, fluorescence polarization | inhibition, % at 5.59 µM | 320,000 tested, 0.41% active | AID 434962;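 active = percent inhibition above the average of all tested compounds plus 3 SD, set per screening campaign, cut at about 16% in these data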;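 also: IDE supplied by intact live HEK cells; FP after avidin binding of uncleaved biotin substrate so inhibition keeps polarization high; 0% = DMSO wells and 100% = 60 µM reference IDE inhibitor Ii1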
IDE cell inh cf: cellular human IDE inhibition, confirmation; HEK cells, FAbetaB cleavage, fluorescence polarization; shares compounds with IDE cell inh; inhibition, % at 5.59 µM; 1,200 tested, 51% active;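 active = mean inhibition across triplicate wells above the cutoff set by the earlier primary insulin-degrading enzyme screen, cut at about 16% in these data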;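 also: 0% = DMSO wells and 100% = 60 µM reference IDE inhibitor Ii1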
HEK293 tox: HEK cell cytotoxicity, counter-screen for IDE inhibitors; shares compounds with IDE cell inh; HEK293 cytotoxicity, ATP luminescence; inhibition, % at 5.59 µM; 1,200 tested, 28% active; AID 449730; in the data active = inhibition above about 22%;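 also: 0% = vehicle wells and 100% = reference cytotoxic drug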
Numbers without * were called inactive; u = inconclusive; x = not tested or not shown. Sampled rows, rich in hits. Any-hit rate of the full collection: about 4.1%.

SMILES | CaV13 FRET inh | IDE cell activ | PolyA inh | ALR inh | M18AAP inhibitor | IDE cell inh | IDE cell inh cf | HEK293 tox
CCOC(=O)c1ccc(/C=C2/C=C(c3ccccc3)N(c3ccc(Cl)c(C(=O)O)c3)C2=O)cc1 | -7 | -7 | 11 | 7 | -3 | 17* | 44* | 84*
Clc1ccc2[nH]c3c(N4CCC5(CC4)OCCO5)ncnc3c2c1 | x | x | 15 | x | -19 | 22* | 10 | 60*
CON(c1nc(N(C)C)nc(N(C)C)n1)S(=O)(=O)c1ccccc1Cl | x | 7 | -5 | -1 | -1 | -4 | x | x
O=C(NCCN1CCOCC1)c1ccc(-c2ccccc2)cc1 | -6 | -15 | -2 | 21 | 0 | 19* | 4 | 7
COc1ccc(NC(=O)CCOc2ccc(C)cc2)c(OC)c1 | -2 | 2 | -8 | -22 | 9 | 2 | x | x
Cc1ccc(O)c(NC(=O)CSc2n[nH]c(-c3ccccc3)n2)c1 | x | 0 | 18 | 8 | 2 | -4 | x | x
CC(=O)OCC(=O)C1(O)CCC2C3CCC4=CC(=O)C=CC4(C)C3C(O)CC21C (stereo not drawn) | -21 | x | 15 | -8 | -22 | 1 | x | x
Cc1c(Cl)c(-c2n[nH]c(=S)n2Cc2ccco2)nn1C | -1 | -2 | 3 | 21 | 6 | 6 | x | x
NC(N)=NC(N)=Nc1cccc2ccccc12 | -3 | 8 | 3 | -31 | -17 | 17* | -2 | 13
COc1cc(/C=C(\C#N)c2ccccn2)cc(OC)c1O | -6 | -166 | u | 98* | 13 | 160* | 52* | 17
O=C1CSC(=Nc2ccc(Cl)cc2)N1Cc1cccnc1 | -18 | 7 | -4 | x | 9 | 6 | x | x
S=C(Nc1ccccc1)Nc1nc2ccccc2n1CCOc1ccccc1 | -6 | -22 | -11 | -8 | -27 | 29* | 18* | 7
Cn1ccc(C(=O)N/N=C/c2cccnc2)n1 | -3 | 6 | -1 | 1 | -6 | 0 | x | x
C=CCN(C(=O)CSc1nc2[nH]ncc2c(=O)n1-c1ccccc1OC)c1ccccc1 | -10 | -13 | x | x | 12 | 18* | 13 | 3
CCn1c(CSCc2ccccc2)n[nH]c1=S | -4 | -1 | 11 | 0 | 7 | 5 | x | x
CC1CCN(c2c(NCc3ccc(C(=O)N4c5ccccc5CC4C)cc3)c(=O)c2=O)CC1 (stereo not drawn) | -6 | -46 | -4 | -2 | 1 | 38* | 32* | 16
O=C(Nc1ccc(N2CCOCC2)c(Cl)c1)c1ccc(Cl)cc1 | -3 | -5 | -22 | -4 | 0 | 18* | 4 | 21
Cc1cccc2[nH]c3c(N4CCN(C(=O)c5ccco5)CC4)ncnc3c12 | x | -20 | -4 | 16 | 3 | 30* | 12 | 9
O=c1cc(-c2ccc(O)c(O)c2)oc2cc(O)cc(O)c12 | -5 | -1 | 7 | u | x | 0 | x | x
Cc1cc(=O)oc2c3c(cc(OCC(=O)NCc4ccncc4)c12)OC(C)(C)CC3 | x | -19 | 5 | x | 1 | 22* | 13 | 24*
CC(C)c1ccc(NC(=O)CSc2nnc(-c3ccccn3)n2C)cc1 | -3 | -18 | 3 | -2 | -3 | 19* | 11 | 4
C/C(=N\OCC(=O)OC(C)C(=O)Nc1ccc(C(N)=O)cc1)c1ccc2c(c1)OCO2 (stereo not drawn) | -8 | 5 | 5 | 0 | -12 | -4 | x | x
CCOCCCNc1nc2c(C)cccn2c(=O)c1/C=C1\SC(=S)N(C(C)CC)C1=O (stereo not drawn) | -5 | -4 | -14 | 8 | -1 | 17* | 80* | 9
C=CCn1c(-c2ccc(OC)cc2)csc1=Nc1c(C)n(C)n(-c2ccccc2)c1=O | -2 | 3 | 6 | 67 | -7 | -2 | x | x
COc1cc(/C=C2\SC(=O)N(CC(=O)Nc3ccccc3F)C2=O)cc(Cl)c1O | -16 | -138 | u | -7 | 16 | 48* | 96* | 17
SMILES | CaV13 FRET inh | IDE cell activ | PolyA inh | ALR inh | M18AAP inhibitor | IDE cell inh | IDE cell inh cf | HEK293 tox
O=C(NN1C(=O)/C(=C/c2ccc(O)c(O)c2)SC1=S)c1ccccc1 | -1 | -43 | 2 | 99* | 65* | 43* | 87* | 17
COC(=O)[C@]12C[C@H](CC(=O)N3CCCCC3)C(=O)N(Cc3ccc4c(c3)OCO4)C1=C[C@H](C(C)(C)C)O[C@@H]2C | -9 | x | x | x | x | x | x | x
Cc1[nH]n(-c2ccccc2)c(=O)c1/C=N/O | -9 | 3 | 6 | 22 | -7 | -2 | x | x
CN1/C(=C\C=C(/C#N)C(=O)Nc2ccccc2F)C(C)(C)c2ccccc21 | 0 | -44 | 18 | -16 | 2 | 25* | 35* | 14
CCOC(=O)C1=C(CSc2nc(CC)c(C)cc2C#N)OC(N)=C(C#N)C1c1ccc(OC)cc1 (stereo not drawn) | x | -3 | -5 | x | 13 | 22* | 3 | 12
O=C(N/C=C/c1ccccc1)c1ccccc1 | -5 | 3 | -7 | 5 | x | -5 | x | x
CCN1C(=O)c2cccc3c(N)ccc(c23)C1=O | -91 | 0 | -13 | 2 | -8 | 24* | 61* | 11
CC(C)c1cc(=O)oc2c3c4c(cc12)CCCN4CCC3 | x | 1 | -14 | -11 | -1 | 2 | x | x
Cn1c(/C=N/NC(=O)c2ccccc2Br)nc2ccccc21 | -5 | -17 | 4 | 3 | -4 | 20* | 3 | 17
CC1(C(=O)NS(=O)(=O)c2ccc(Br)cc2)CCN1C(=O)C1CCCCC1 (stereo not drawn) | -4 | x | x | x | x | x | x | x
COC(=O)Nc1ccc(S(=O)(=O)N2CCC(C(=O)NCc3ccc4c(c3)OCO4)CC2)cc1 | -6 | 2 | x | 2 | x | -4 | x | x
COCCN(CCOC)Cc1cc(=O)oc2cc(OC)ccc12 | -9 | x | x | x | x | x | x | x
O=C(N/N=C/c1ccsc1)c1ccc2ccccc2n1 | 5 | 4 | -16 | -9 | 2 | 0 | x | x
COc1cc(C=C2CN(C)C(=O)C2=O)ccc1O | -11 | x | x | x | x | x | x | x
CCN1C/C(=C/c2ccc(N3CCOCC3)cc2)C(=O)/C(=C/c2ccc(N3CCOCC3)cc2)C1 | -18 | -24 | -2 | 12 | 17 | 18* | 29* | 94*
Cc1ccc(NC(=O)CSc2nnc(CN3CCOCC3)n2C)cc1C | -5 | -23 | 31 | x | -2 | 19* | 18* | 3
O=C1CSC(c2ccccn2)N1c1ccccc1F (stereo not drawn) | -2 | 4 | -7 | x | 3 | 1 | x | x

Source: PubChem
